Assay [1] in a line: qHTS assay to identify small molecule agonists of the hypoxia (HIF-1) signaling pathway - cell viability counter screen (AID 1224844; calls by dose curve; also: nearly all actives have a fitted effect of over 50% in size; also: potency is read from the fitted curve at half-maximal effect). The method, boiled down:
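HRE-bla ME-180 cells in medium with 0.5% dialyzed FBS were preincubated 5 hrs at 37C, exposed to compounds for 17 hrs, then viability was read as CellTiter-Glo luminescence after 30 min at room temperature, in the reporter wells.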
Background: In qHTS, concentration-response curves come from the screen itself.

The nature of assay [2]: qHTS assay to identify small molecule agonists of H2AX (AID 1224845; active = well fitted activation curve with a large enough effect in the signal ratio in the repeat runs, not every such curve was filed as active; the % refers to the signal ratio). The method, boiled down:
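Wild-type CHO-K1 cells, plated overnight, exposed 3hr at 37C to 15 concentrations (0.76% DMSO final). Lysed, then HTRF anti-pH2AX (S139) cryptate and anti-H2AX-d2 antibodies, 24 hr room temperature; 665/620 nm emission read.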

Assay [3] can be described thus: qHTS assay to identify small molecule agonists of the hypoxia (HIF-1) signaling pathway (AID 1224846; active = well fitted activation curve with a large enough effect in the signal ratio in the repeat runs, not every such curve was filed as active; the % refers to the signal ratio). The method, boiled down: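 HRE-bla ME-180 cells (beta-lactamase reporter under hypoxia response element) were plated at 2,000 cells/well in medium with 0.5% dialyzed FBS, rested 5 hrs, then given compounds in DMSO for 17 hrs at 37C, 5% CO2. Reporter induction was read with CCF4-AM FRET substrate.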

Assay [4] is described as follows: qHTS assay to identify small molecule agonists of H2AX - cell viability counter screen (AID 1224847; calls by dose curve; also: nearly all actives have a fitted effect of over 30% in size; also: potency is read from the fitted curve at half-maximal effect). In outline: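 Viability of CHO-K1 (wild type) cells after 3 hr compound exposure was measured by CellTiter-Glo luminescence.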
Assay [5] can be described thus: qHTS RealTime-Glo MT Cell Viability Assay in HEK293 cells - 32 hour (AID 1224868). Also: nearly all actives have a fitted effect of over 50% in size. Also: potency is read from the fitted curve at half-maximal effect. In outline: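 Luminescence generated by NanoLuc from substrate produced by living HEK293 cells served as the viability signal. Each value reflects the reading at its stated time point during continuous 40 h compound exposure at 37 C.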
Assay [6] in a line: A CellTox Green Cytotoxicity Assay to monitor cytotoxicity in HEK293 cells - 0 hour (AID 1224869). Also: nearly all actives have a fitted effect of over 50% in size. Also: potency is read from the fitted curve at half-maximal effect. The method, boiled down:
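HEK293 cells premixed with CellTox Green dye were seeded at 600 cells/well and left 5 h at 37 C/5% CO2 before pin transfer of 23 nL compound in DMSO. Fluorescence from dye bound to dead-cell DNA was read during 40 h treatment.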

The nature of assay [7]: qHTS RealTime-Glo MT Cell Viability Assay in HepG2 cells - 40 hour (AID 1224870). Also: nearly all actives have a fitted effect of over 50% in size. Also: potency is read from the fitted curve at half-maximal effect. The method, boiled down:
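HepG2 cells (600/well) mixed with RealTime-Glo MT reagent, settled 5 h at 37 C/5% CO2 before compound addition. Nonlytic NanoLuc luminescence from viable-cell prosubstrate reduction read repeatedly during 40 h treatment at 37 C.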

The nature of assay [8]: qHTS RealTime-Glo MT Cell Viability Assay in HepG2 cells - 24 hour (AID 1224867). Also: nearly all actives have a fitted effect of over 50% in size. The method, boiled down: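 Tox21 10K library screened in qHTS format on HepG2 cells carrying RealTime-Glo reagents. Compounds were added after a 5 h preincubation, and the luminescent signal from continuous culture was measured repeatedly during 40 h treatment.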
A short description of assay [9]: qHTS assay to identify small molecule antagonists of the estrogen related receptor (ERR) signaling pathway from Tox21 library (AID 1224848). Also: nearly all actives have a fitted effect of over 50% in size. Also: potency is read from the fitted curve at half-maximal effect. The method, boiled down:
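ERR reporter cell line (from NTP) seeded 2,000 cells/well, rested 6 h at 37 C/5% CO2, then pin-dosed with compounds in DMSO. After 18 h at 37 C, ONE-Glo added; luminescence read after 30 min at room temperature.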

Assay [10] in a line: qHTS assay to identify small molecule agonists of the estrogen related receptor (ERR) signaling pathway from Tox21 library (AID 1224849; calls by dose curve; also: nearly all actives have a fitted effect of over 15% in size). As to conditions: ERR reporter cell line, ONE-Glo luciferase, 18 h. The method, boiled down:
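ERR reporter cell line (NTP) seeded, rested 6 h at 37 C/5% CO2, then pinned with Tox21 compounds in DMSO. After 18 h at 37 C, ONE-Glo luciferase luminescence was read following 30 min at room temperature.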

Molecules are shown by their SMILES. “And” between values parts separate entries of the source, which are not always exact repeats. Equal entries are not always repeated. Inconclusive results are not listed. More than one record can exist for a structure, and the calls need not agree. The source made the active and inactive calls. Unless noted, calls follow the shape of the dose curve; as a rule, active = well fitted curve in the direction sought with a large enough effect in the repeat runs; inconclusive = weak or mixed curves; inactive = no such curve, though single readings can be large; an effect the other way counts as inactive or inconclusive.

The record followed here is PubChem BioAssay (Tox21).
% is scaled to controls: 0 for no effect and ±100 for the full control effect.

Turning to `CCCCCCCCCCC(CO)CCCCCCCC` (stereo unspecified), the Potency result in assay [1], in assay [2], in assay [4], in assay [5], in assay [6] and in assay [7] was “inactive” throughout. Further, the compound was called inactive in assay [3].
For `CCCCCCC(C)O` (stereo unspecified), the Potency entry in [1], in [2], in assay [4], in [8], in [5] and in [6] was “inactive” throughout. Moreover, in assay [7], the Potency entry was “inactive”. The compound was classed as inactive in [3].
Take `Clc1ccc(Sc2cc(Cl)c(Cl)cc2Cl)cc1`: the Potency result in assay [1], in [2], in [4], in assay [5], in assay [6] and in [7] was “inactive” in each case. Moreover, the outcome in [3] was inactive.
As to `CC/C=C\C/C=C\C/C=C\CCCCCCCC(=O)O`, the Potency result in assay [1], in assay [2], in [4], in [5], in assay [6] and in assay [7] was “inactive” throughout. In assay [3], the outcome was inactive.
For `CCCOCCO`, the Potency entry in assay [1], in assay [2], in assay [4], in [5], in [6] and in assay [7] was “inactive” each time. Also, the call in [3] was inactive.
For `CCCCCCCCCCCCO`, the Potency entry in assay [1], in assay [2], in assay [4], in assay [8], in [5] and in [6] was “inactive” in each case. In assay [7], the Potency entry was “inactive”. In addition, the compound was called inactive in [3].
In the case of `CC(=O)Oc1ccc(C(c2ccc(OC(C)=O)cc2)c2ccccn2)cc1`, in assay [1], the Potency is 109 nM (active) and 756 nM (active). Besides, the Potency result in [2], in [4], in assay [5], in assay [6] and in [7] was “inactive” throughout. Also, the compound was classed as inactive in assay [3].
Regarding `c1ccc2ncccc2c1`, the Potency result in assay [1], in assay [2], in [4], in [5], in [6] and in [7] was “inactive” each time. In addition, in assay [3], the compound was called inactive.
In the case of `c1ccc2c(c1)[nH]c1ccccc12`, the Potency result in assay [1], in assay [2], in assay [4], in assay [8], in assay [5] and in assay [6] was “inactive” in each case. The Potency result in [7] was “inactive”. In addition, in [3], the compound was classed as inactive.
As to `C=CN1CCCC1=O`, the Potency entry in assay [1], in [2], in assay [4], in assay [8], in assay [5] and in [6] was “inactive” each time. In addition, the Potency entry in assay [7] is “inactive”. Also, in [3], the result was inactive.
For the compound `CC1(C)O[C@@H]2C[C@H]3[C@@H]4C[C@H](F)C5=CC(=O)C=C[C@]5(C)[C@@]4(F)[C@@H](O)C[C@]3(C)[C@]2(C(=O)CO)O1`, the Potency entry in assay [1], in assay [2], in assay [4], in assay [8], in [5] and in assay [6] was “inactive” each time. The Potency result in assay [7] is “inactive”. In addition, the result in assay [3] was inactive.
Turning to `C1COCCN1`, the Potency entry in assay [1], in [2], in [4], in assay [5], in [6] and in assay [7] was “inactive” in each case. In [3], the result was inactive.
As to `NCCN`, the Potency entry in assay [1], in assay [2], in [4], in [5] and in [6] was “inactive” throughout. Also, the call in assay [3] was inactive. Moreover, the Potency result in assay [7] is “inactive and 13.8 µM (active)”.
As to `Nc1ccc2c(O)cc(S(=O)(=O)O)cc2c1`, in assay [3], the compound was classed as inactive. Moreover, the Potency entry in [4], in [6] and in assay [7] was “inactive” in each case. Further, the Potency in assay [9] is 24.4 µM (active) and 13.7 µM (active); in [5], 6.17 µM (active). In addition, in assay [10] (at 92.4 µM (top of the series)), the activity change, positive = activation was -54% (inactive) and -40.6% (inactive).
As for `Cc1ccc(/C(=C\CN2CCCC2)c2ccccn2)cc1`, the Potency entry in assay [1], in assay [2], in assay [4], in assay [8], in assay [5] and in assay [6] was “inactive” each time. The Potency entry in [7] is “inactive”.
For the compound `Cc1ccc(C(C)(C)C)cc1`, the Potency result in assay [1], in assay [2], in assay [4], in [5], in assay [6] and in assay [7] was “inactive” in each case. Also, the result in [3] was inactive.
Turning to `[Na+]`, the Potency entry in [1], in [2], in assay [4], in [5] and in assay [6] was “inactive” in each case. Also, the compound was classed as inactive in assay [3]. Also, the Potency entry in assay [7] is “inactive and 38.9 µM (active)”.
Consider `NCCS(=O)(=O)O`, for which the Potency entry in [1], in [2], in assay [4], in [8], in [5] and in [6] was “inactive” in each case. Also, in assay [7], the Potency result was “inactive”.
On to `CC(=O)O[C@]1(C(C)=O)CC[C@H]2[C@@H]3C=C(C)C4=CC(=O)CC[C@]4(C)[C@H]3CC[C@@]21C`, for which the Potency entry in assay [1], in assay [2], in [4], in assay [6] and in assay [7] was “inactive” in each case. Moreover, the Potency in [9] was 21.7 µM (active) and 26.6 µM (active); in assay [5] it was 17.4 µM (active). Further, the results for the activity change, positive = activation in assay [10] (at 42.5 µM (top of the series)) and in assay [10] (at 92.4 µM (top of the series)) were -37.5% (inactive) and -63.2% (inactive), respectively.
For `Nc1ccc(N)c(Cl)c1`, the Potency result in assay [1], in assay [8], in assay [5] and in assay [7] was “inactive” throughout. For the same compound, in assay [3], the call was inactive. The Potency in [9] was 68.5 µM (active) and 54.5 µM (active); in assay [6], “inactive and 38.9 µM (active)”. For the same compound, the activity change, positive = activation in [10] (at 92.4 µM (top of the series)) is -59.7% (inactive) and -39% (inactive).
On to `CCOC(=O)C(C)Oc1ccc(Oc2cnc3cc(Cl)ccc3n2)cc1` (stereo unspecified), for which the Potency result in assay [1], in [2], in assay [8], in assay [6] and in assay [7] was “inactive” each time. In assay [3], the outcome was inactive. Also, the Potency in [5] is 39.9 µM (active).
As to `CC1(C)NC(=O)N(c2ccc([N+](=O)[O-])c(C(F)(F)F)c2)C1=O`, the Potency entry in assay [1], in assay [2], in assay [8], in [6] and in [7] was “inactive” throughout. Moreover, the Potency in assay [4] was 28.4 µM (active) and inactive; in assay [9], 17.2 µM (active) and 11.9 µM (active); in assay [5], 24.5 µM (active). Further, the activity change, positive = activation was -39.2% (inactive) in assay [10] (at 42.5 µM (top of the series)) and -43.1% (inactive) in [10] (at 92.4 µM (top of the series)).
For `CC[C@]12CCCN3CCc4c(n(c5ccccc45)[C@@](O)(C(=O)OC)C1)[C@@H]32`, the Potency entry in assay [1], in [2], in assay [4], in assay [9], in assay [8] and in assay [5] was “inactive” each time. Also, the Potency entry in [6] and in assay [7] was “inactive” in each case. The activity change, positive = activation was 7.75% (inactive) in assay [10] (at 42.5 µM (top of the series)) and -6.91% (inactive) in assay [10] (at 92.4 µM (top of the series)).
Consider `CC1(C)OC(=O)NC1=O`, for which the Potency entry in assay [1], in [2], in assay [4], in assay [9], in assay [8] and in assay [5] was “inactive” each time. The Potency entry in [6] and in assay [7] was “inactive” throughout. Moreover, the activity change, positive = activation was 3.88% (inactive) in [10] (at 42.5 µM (top of the series)) and 4.19% (inactive) in [10] (at 92.4 µM (top of the series)).
As for `CC/C(=C(/CC)c1ccc(O)cc1)c1ccc(O)cc1`, the Potency entry in assay [1], in assay [2], in [6] and in assay [7] was “inactive” in each case. In addition, the Potency in assay [4] was 112 µM (active) and inactive; in assay [5], 10.9 µM (active) and 27.5 µM (active).
